Screens as filed in PubChem BioAssay.
Hits are enriched below; roughly 2.3% of the tested compounds scored in any of these assays.
POLB inh: qHTS Assay for Inhibitors of DNA Polymerase Beta. P06746. Pol beta primer extension/strand displacement, fluorescence kinetic. Potency, µM (titrated, usually from 114 µM), inactives show top-dose activity change, negative = inhibition, most hits filed as inhibitors. 340,000 tested, 1.3% active. AID 485314, 2010; further: on the % scale 0 is the no-effect control and ±100 the full control effect
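Kinetic readout of DNA synthesis with strand displacement by Pol beta. Compound and 10 nM enzyme sit 15 min at room temperature; 50 nM substrate starts the reaction, read immediately and at 10 min.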
POLK inh: qHTS for Inhibitors of Polymerase Kappa; DNA polymerase kappa (Homo sapiens), Q9UBT6; purified Pol kappa, fluorescent DNA synthesis assay, 10 min; Potency, µM (doses to about 107 µM), for inactives: at the highest dose activity, negative = inhibition, usual class: inhibitors; 400,000 tested, 0.53% active; further: on the % scale 0 is the no-effect control and ±100 the full control effect
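Pol kappa 10 nM + cpd, 15 min RT; start w/ substrate 50 nM final; fluorescence kinetic read, 0 and 10 min. Neg ctrl: buffer, no enzyme.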
WRN inhibitor: qHTS for Inhibitors of WRN Helicase. Bifunctional 3'-5' exonuclease/ATP-dependent helicase WRN (Homo sapiens), Q14191. WRN helicase unwinding, fluorescent forked duplex, kinetic. Potency, µM (titrated, usually from 114 µM), without a hit: top-dose activity change, negative = inhibition, usual class: inhibitors. 360,000 tested, 0.46% active. AID 651768, 2012; further: on the % scale 0 is the no-effect control and ±100 the full control effect; nearly all actives have a fitted effect of over 55% in size
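Primary qHTS, 1536-well format. 20 nM WRN + compound, 15 min RT; start with 100 nM forked fluorophore/quencher duplex, 2 mM ATP (final); kinetic read ex 525/em 598 nm.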
POLI inh: qHTS for Inhibitors of Polymerase Iota. 390,000 tested, 1% active. AID 588590, 2011. Pol iota fluorescent replication assay, 10 min. Potency, µM (titrated, usually from 115 µM), inactives show at the highest dose activity, negative = inhibition, usual class: inhibitors
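Pol iota at 10 nM preincubated 15 min with compounds at room temperature; reaction started with fluorescent substrate, 50 nM final. Fluorescence read kinetically at 0 and 10 min; buffer-only wells as negative control.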
POLH inh: qHTS for Inhibitors of Polymerase Eta | DNA polymerase eta (Homo sapiens), Q9Y253 | recombinant Pol eta, fluorescent DNA replication assay | Potency, µM (series often up to 114 µM), without a hit: top-dose activity change, negative = inhibition, usual class: inhibitors | 390,000 tested, 1.2% active; further: on the % scale 0 is the no-effect control and ±100 the full control effect
Target sequence (Q9Y253 whole entry, looked up): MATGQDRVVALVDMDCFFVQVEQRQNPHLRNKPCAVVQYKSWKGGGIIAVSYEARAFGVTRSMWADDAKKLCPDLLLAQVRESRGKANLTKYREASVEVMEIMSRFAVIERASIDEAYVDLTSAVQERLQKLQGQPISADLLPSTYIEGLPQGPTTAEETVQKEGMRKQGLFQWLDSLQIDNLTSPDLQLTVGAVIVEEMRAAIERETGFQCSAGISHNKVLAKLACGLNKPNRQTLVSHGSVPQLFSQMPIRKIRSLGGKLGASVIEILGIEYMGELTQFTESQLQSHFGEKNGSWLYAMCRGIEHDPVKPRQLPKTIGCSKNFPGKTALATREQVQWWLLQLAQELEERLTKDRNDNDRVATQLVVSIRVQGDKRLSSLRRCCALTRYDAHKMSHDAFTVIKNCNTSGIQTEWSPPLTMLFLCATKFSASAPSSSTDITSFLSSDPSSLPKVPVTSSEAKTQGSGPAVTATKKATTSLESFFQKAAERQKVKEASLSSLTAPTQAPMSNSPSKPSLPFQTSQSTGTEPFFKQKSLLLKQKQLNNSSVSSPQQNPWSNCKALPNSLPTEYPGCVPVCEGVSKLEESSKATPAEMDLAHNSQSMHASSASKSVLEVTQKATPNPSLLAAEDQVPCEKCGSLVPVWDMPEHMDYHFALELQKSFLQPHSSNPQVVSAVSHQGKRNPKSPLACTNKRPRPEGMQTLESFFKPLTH
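Pol eta at 10 nM preincubated with compounds 15 min at room temperature; reaction started with fluorescent substrate (50 nM final) and read kinetically at 0 and 10 min.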
TbPGK inh: qHTS for inhibitors of Phosphogylcerate Kinase: Hit Validation Screen. shares compounds with POLK inh. AID 686980, 2013. Potency, µM (series often up to 57.5 µM), inactives show top-dose activity change, negative = inhibition, usual class: inhibitors. TbPGK coupled GAPDH assay, Kinase-Glo luminescence. 500 tested, 79% active; further: on the % scale 0 is the no-effect control and ±100 the full control effect; nearly all actives have a fitted effect of over 65% in size
POLI cherry-pick: qHTS for Inhibitors of Polymerase Iota: Confirmatory Assay for Cherry-picked Compounds; Potency, µM, actives largely listed as inhibitors; Pol iota primer extension, TAMRA/BHQ fluorescence; shares compounds with POLK inh; AID 720496, 2013; 1,500 tested, 77% active
Numbers without * were called inactive; [ ] = another dose, or the depositor's remark. The call rests on the fitted dose curve; in most records, active means well fitted curve in the direction sought with a large enough effect; inconclusive means small, poorly fitted or top-dose-only effect, or another doubt; inactive means no such curve, though single readings can be large; an effect the other way counts as inactive or inconclusive. Potency means the concentration at half of the fitted maximal effect.

What do the screens show for `CCS(=O)(=O)C1=NSC2=NC(=O)/C(=C\c3ccc(OC(=O)c4ccco4)c(OC)c3)C(=N)N21`?
POLB inh: 27%; POLK inh: 2%; WRN inhibitor: -29%; POLI inh: inconclusive; POLH inh: inconclusive

What do the screens show for `O=C(N/N=C/C=C\c1ccccc1[N+](=O)[O-])c1cc(-c2ccc3ccccc3c2)n[nH]1`?
POLB inh: 18µM*; POLK inh: -30%; WRN inhibitor: -35%; POLI inh: inconclusive; POLH inh: inconclusive; POLI cherry-pick: 38*

How did CCOCCCNC(=O)C1CCN(C(=O)c2cc3sccc3n2C)CC1 do in these assays?
POLB inh: 2%; POLK inh: -1%; POLI inh: 6%; POLH inh: -10%

What do the screens show for `O=C(COc1ccccc1Cl)N(Cc1ccco1)Cc1ccco1`?
POLB inh: 0%; POLK inh: -7%; POLI inh: 11%; POLH inh: -19%

What do the screens show for `C[C@@H]1O[C@@H](Oc2c(-c3cc(O)c(O)c(O)c3)oc3cc(O)cc(O)c3c2=O)[C@H](O)[C@H](O)[C@H]1O`?
POLB inh: inconclusive; POLK inh: 1.7µM*; WRN inhibitor: -15%; POLI inh: 50µM*; POLH inh: inconclusive; POLI cherry-pick: inconclusive

How did Cc1ccc(OCC(=O)N(C)CC(=O)NCc2ccco2)c(Br)c1 do in these assays?
POLK inh: 79µM*; WRN inhibitor: inconclusive; POLI inh: inconclusive; POLH inh: 14µM*; TbPGK inh: 21µM*

Results for COc1cc(SC)ccc1C(=O)NNC(=O)c1cc(C)oc1C ?
POLK inh: -7%; WRN inhibitor: -9%; POLI inh: 91%; POLH inh: -17%; TbPGK inh: 13µM*

Results for O=C(Nc1nccs1)[C@@H]1CC=C[C@@H]2CCN(C3CC3)C(=O)[C@@H]21 ?
POLK inh: -6%; POLI inh: 4%

Results for O=c1[nH]c(SCc2ccccc2)ncc1S(=O)(=O)c1ccccc1 ?
POLK inh: -16%; POLI inh: 15%

Results for CCOc1ccccc1CNC(=O)c1cc(-c2ccc(Cl)s2)nc2ccccc12 ?
POLB inh: 8%; POLK inh: 0%; POLI inh: 10%; POLH inh: -11%

How did Cc1ccc2ncc(C)c(/C=C/c3ccc(N(C)C)cc3)c2c1 do in these assays?
POLK inh: 8%; POLI inh: 8%

What do the screens show for `CCOc1cc(N2CCOCC2)c(OCC)cc1NC(=O)c1cc(-c2ccco2)nc2ccccc12`?
POLB inh: inconclusive; POLK inh: 4%[60.1 µM]; WRN inhibitor: -35%; POLI inh: inconclusive; POLH inh: 79µM*; POLI cherry-pick: inconclusive

What do the screens show for `COc1ccc(O)c(C(c2c(C)[nH][nH]c2=O)c2c(C)[nH][nH]c2=O)c1`?
POLB inh: inconclusive; POLK inh: -1%; WRN inhibitor: -4%[11.6 µM]; POLI inh: -90%; POLH inh: -13%; POLI cherry-pick: inconclusive

What do the screens show for `Cc1c(Cl)cccc1NC(=O)CSc1sc2c(O)cc(=O)[nH]c2c1C#N`?
POLB inh: 22%; POLK inh: -20%; WRN inhibitor: -3%[11.6 µM]; POLI inh: inconclusive; POLH inh: -26%
